Laboratory results: PubChem BioAssay
The source made the active and inactive calls. How the calls were made is not given here.

How the values were obtained:
[1] = test system: Botulinum neurotoxin type F light chain protease (Clostridium botulinum); assay: Clostridium botulinum type F light chain protease inhibitors, microsphere substrate cleavage, validation (AID 588459); conditions: multiplex microsphere protease substrate cleavage assay, flow cytometry; at 10 µM; stronger effect = higher value
[2] = biological target: Botulinum neurotoxin type A (Clostridium botulinum) (UniProt P0DPI0); assay: BoNT/A light chain protease inhibitors, biochemical, multiplex microsphere flow cytometry, validation set (AID 588460); conditions: at 10 µM, stronger effect = higher value
Chain of Botulinum neurotoxin type A (Clostridium botulinum) (P0DPI0 whole entry, looked up): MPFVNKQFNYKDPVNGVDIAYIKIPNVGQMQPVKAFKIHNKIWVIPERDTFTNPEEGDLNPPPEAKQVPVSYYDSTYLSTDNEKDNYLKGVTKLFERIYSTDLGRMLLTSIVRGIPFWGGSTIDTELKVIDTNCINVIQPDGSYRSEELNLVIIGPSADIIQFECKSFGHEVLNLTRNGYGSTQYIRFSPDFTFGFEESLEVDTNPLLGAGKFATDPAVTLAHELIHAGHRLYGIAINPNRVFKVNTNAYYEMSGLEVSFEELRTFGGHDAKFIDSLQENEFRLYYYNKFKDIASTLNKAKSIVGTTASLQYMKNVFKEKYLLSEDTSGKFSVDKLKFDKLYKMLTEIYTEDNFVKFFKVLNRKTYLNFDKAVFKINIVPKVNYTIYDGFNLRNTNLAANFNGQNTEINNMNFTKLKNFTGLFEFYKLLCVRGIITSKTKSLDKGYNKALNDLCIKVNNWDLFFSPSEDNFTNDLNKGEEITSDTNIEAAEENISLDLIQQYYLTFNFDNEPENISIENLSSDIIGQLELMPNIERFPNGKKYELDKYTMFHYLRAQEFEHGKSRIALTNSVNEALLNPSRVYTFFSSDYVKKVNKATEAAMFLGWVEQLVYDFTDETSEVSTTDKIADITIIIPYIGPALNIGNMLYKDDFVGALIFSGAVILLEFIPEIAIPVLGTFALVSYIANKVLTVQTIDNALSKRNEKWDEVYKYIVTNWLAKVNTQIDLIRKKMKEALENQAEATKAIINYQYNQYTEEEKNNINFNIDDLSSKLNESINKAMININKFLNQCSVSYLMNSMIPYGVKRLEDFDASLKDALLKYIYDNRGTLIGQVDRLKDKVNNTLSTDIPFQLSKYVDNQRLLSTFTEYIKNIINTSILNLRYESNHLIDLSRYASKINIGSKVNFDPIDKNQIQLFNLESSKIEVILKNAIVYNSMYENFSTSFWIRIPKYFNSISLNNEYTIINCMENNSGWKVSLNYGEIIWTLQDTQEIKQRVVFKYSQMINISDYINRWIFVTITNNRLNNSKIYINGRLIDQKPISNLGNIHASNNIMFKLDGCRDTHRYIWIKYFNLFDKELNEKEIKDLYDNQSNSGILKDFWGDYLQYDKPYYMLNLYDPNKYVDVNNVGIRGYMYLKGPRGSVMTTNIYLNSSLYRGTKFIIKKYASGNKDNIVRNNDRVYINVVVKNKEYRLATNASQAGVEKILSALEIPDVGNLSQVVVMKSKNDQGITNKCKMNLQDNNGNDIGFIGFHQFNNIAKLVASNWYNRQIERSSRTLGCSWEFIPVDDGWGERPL

[3] = biological target: Lethal factor (Bacillus anthracis) (UniProt P15917); assay: Bacillus anthracis lethal factor inhibition, microsphere flow cytometry protease assay, validation at 10 µM (AID 588461); conditions: multiplex microsphere protease cleavage assay, stronger effect = higher value
Chain of Lethal factor (Bacillus anthracis) (P15917 whole entry, looked up): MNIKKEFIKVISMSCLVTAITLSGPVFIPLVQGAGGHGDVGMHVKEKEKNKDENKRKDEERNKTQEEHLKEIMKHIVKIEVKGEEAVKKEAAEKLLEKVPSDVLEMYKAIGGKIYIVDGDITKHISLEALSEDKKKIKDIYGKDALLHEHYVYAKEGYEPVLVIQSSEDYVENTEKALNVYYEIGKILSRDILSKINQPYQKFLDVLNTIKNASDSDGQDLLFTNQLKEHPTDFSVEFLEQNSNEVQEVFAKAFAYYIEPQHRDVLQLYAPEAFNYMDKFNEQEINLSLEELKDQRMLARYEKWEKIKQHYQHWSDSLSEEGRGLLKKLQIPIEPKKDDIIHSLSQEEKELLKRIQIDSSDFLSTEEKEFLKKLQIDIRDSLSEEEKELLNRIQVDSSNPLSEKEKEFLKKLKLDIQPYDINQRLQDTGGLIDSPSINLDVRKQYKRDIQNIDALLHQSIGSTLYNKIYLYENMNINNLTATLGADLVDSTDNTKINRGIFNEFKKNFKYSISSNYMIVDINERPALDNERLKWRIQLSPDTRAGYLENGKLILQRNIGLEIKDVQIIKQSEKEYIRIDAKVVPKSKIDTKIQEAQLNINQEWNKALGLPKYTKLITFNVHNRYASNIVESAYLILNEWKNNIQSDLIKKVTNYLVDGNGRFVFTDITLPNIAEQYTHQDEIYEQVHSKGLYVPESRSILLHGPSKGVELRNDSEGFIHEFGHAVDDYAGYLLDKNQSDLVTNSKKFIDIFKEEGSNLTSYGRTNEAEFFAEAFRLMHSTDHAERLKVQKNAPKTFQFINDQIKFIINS

Measured: inhibition

CC(C[N+](C)(C)C)OC(N)=O (stereo not drawn)
inactive: [1] -0.5% | [2] -0.4% | [3] 6.6%

COc1ccc(C2CC(c3c(O)cc(C)oc3=O)=NCCS2)c(OC)c1 (stereo not drawn)
inactive: [1] 4.5% | [2] 2% | [3] 4.3%

CSc1ccc2c(c1)N(CCC1CCCCN1C)c1ccccc1S2 (stereo not drawn)
inactive: [1] -0.1% | [2] -0.8% | [3] -7%

CC(=O)c1c(C)c(C)c2n1CCn1c(C)ccc1-2
inactive: [1] -0.2% | [2] -0.1% | [3] 0.9%

CSCCC(NC(=O)OC(C)(C)C)C(=O)Oc1ccc2c(=O)c(-c3ccc4c(c3)OCCO4)coc2c1 (stereo not drawn)
inactive: [1] -0.4% | [2] -0.4% | [3] -1.7%

COc1cc2c(cc1OC)C1(CCCCC1)CN(C)C2
inactive: [1] 1.7% | [2] -1.2% | [3] -1.7%

O=C(OCCN1CCOCC1)c1cccs1
inactive: [1] -2.8% | [2] -0.9% | [3] -1.2%

Cn1c(=O)c2c(ncn2Cc2ccccc2)n(C)c1=O
inactive: [1] 3.3% | [2] 3% | [3] 7.6%

CC(C)(C)NCC(O)COc1ccccc1C(=O)CCc1ccccc1 (stereo not drawn)
inactive: [1] -5.8% | [2] -2% | [3] -4.9%

COc1ccc(C(=O)Nc2ccccc2C(=O)NC(Cc2c[nH]c3ccccc23)C(=O)O)cc1 (stereo not drawn)
inactive: [1] -0.8% | [2] 0.5% | [3] 0%

CC12CCC(C(=O)NCc3ccc4c(c3)OCO4)(CC1=O)C2(C)C (stereo not drawn)
inactive: [1] 1.9% | [2] 1.2% | [3] 4.8%
